Screening results as filed in PubChem.
A selection: hits, their analogues and other compounds. The true share with any hit is near 19%.
TDP1 cell CPT = qHTS for Inhibitors of human tyrosyl-DNA phosphodiesterase 1 (TDP1): qHTS in cells in presence of CPT | chicken DT40 Tdp1-/-;hTDP1 cells + 20 nM CPT, ATP luminescence, 48 h | Potency, µM (doses to about 46.2 µM), most hits filed as inhibitors | 12% of 420,000 active; note: nearly all actives have a fitted effect of over 55% in size
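Cell growth measured by CellTiter-Glo luminescence after a minimum 48 h, 37 C compound exposure with 20 nM CPT in Tdp1-knockout DT40 cells stably expressing hTDP1, seeded 400/well; qHTS titration format.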
KB-V1 cytotox = qHTS assay for MDR1-selective chemotherapeutics: Primary screen using the drug-selected MDR subline cells KB-V1; 3.4% of 400,000 active; Potency, µM (highest dose often 46.1 µM), actives largely listed as cytotoxic; KB-V1 MDR cells viability, CellTiter-Glo, 72 h; note: nearly all actives have a fitted effect of over 60% in size
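In this primary screen, KB-V1 cells overexpressing P-gp are incubated with library compounds (lowest to highest concentration) for 72 h at 37 degrees C before a luminescent ATP viability read.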
KB-3-1 tox = qHTS assay for MDR1-selective chemotherapeutics: Primary screen using the parental adenocarcinoma cell KB-3-1. KB-3-1 viability, CellTiter-Glo ATP luminescence, 72 h. Potency, µM (highest dose often 46.1 µM), hits mostly cytotoxic. 1.4% of 400,000 active; note: nearly all actives have a fitted effect of over 60% in size
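KB-3-1 parental drug-naive adenocarcinoma cells in DMEM/10% FBS, incubated 72 h at 37 C with pin-transferred compounds across a concentration series. Viability by CellTiter-Glo luminescence; concentration-response curves fitted after normalization.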
HT1080-NT tox = qHTS for induction of synthetic lethality in tumor cells producing 2HG: qHTS for the HT-1080-NT fibrosarcoma cell line. AID 686970, 2013. HT-1080-NT fibrosarcoma viability, CellTiter-Glo ATP luminescence, 48 h. 1.6% of 360,000 active. Potency, µM (doses to about 46.1 µM), usual class: cytotoxic;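 note: NT is the 2HG producing partner of a matched IDH1 knockdown line; nearly all actives have a fitted effect of over 55% in size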
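Viability by CellTiter-Glo luminescence after 48 h compound exposure at 37C of HT-1080-NT cells (750/well, RPMI, 5% FBS). % activity scaled between DMSO wells and medium-only wells, then curve-fitted and categorized by curve class.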
HT1080 IDH1KD tx = qHTS for induction of synthetic lethality in tumor cells producing 2HG: qHTS for the HT-1080-IDH1KD cell line | HT-1080 IDH1 knockdown viability, ATP luminescence, 48 h | Potency, µM (titrated, usually from 46.1 µM), actives largely listed as cytotoxic | 2% of 360,000 active
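IDH1KD HT-1080 cells, 750/well, RPMI + 5% FBS; compound pinned after 2 h settling; 48 h, 37 °C; CellTiter-Glo luminescence; % activity normalised to DMSO and no-cell wells; curves fitted, classed by r2 and efficacy.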
DT40 TDP1 no CPT = qHTS for Inhibitors of human tyrosyl-DNA phosphodiesterase 1 (TDP1): qHTS in cells in absence of CPT. DT40 Tdp1-/- hTDP1 cells, no CPT, ATP luminescence, 48 h. Potency, µM (highest dose often 46.2 µM), most hits filed as inhibitors. 15% of 420,000 active. AID 686978, 2013; note: nearly all actives have a fitted effect of over 55% in size
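Camptothecin absent (DMSO only). Human TDP1-complemented DT40 knockout cells, 400 cells/well, 37 °C for minimum 48 hr; ATP measured via CellTiter-Glo, 30 min dark incubation, luminescence.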
Numbers stand for hits; n = inactive; u = inconclusive; x = no result shown; ! = repeats disagree; [ ] = remark or other dose. Calls come from the whole dose curve; as a rule, active = well fitted curve in the direction sought with a large enough effect; inconclusive = small, poorly fitted or top-dose-only effect, or another doubt; inactive = no such curve, though single readings can be large; an effect the other way counts as inactive or inconclusive.

SMILES	TDP1 cell CPT	KB-V1 cytotox	KB-3-1 tox	HT1080-NT tox	HT1080 IDH1KD tx	DT40 TDP1 no CPT
CC1(C)CC(=O)C(N=Nc2cccc(S(=O)(=O)N3CCOCC3)c2)=C(O)C1	n	n	n	n	n	n
O=C(Cn1c(O)c(/C=C2\C=Nc3ccc(Br)cc32)sc1=O)N1CCCC1	21µM	n	n	u	n	u
CSc1ccc(CCNC(=O)CN2C(=O)c3cccnc3Oc3ccc(C)cc32)cc1	u	n	n	n	n	29µM
Cn1c(/N=C/c2c(O)ccc3ccccc23)nc2ccccc21	3.3µM	n	n	n[9.24 µM]	u	5.8µM
CN(C(=O)CSc1nc2ccc(NC(=O)c3cccs3)cc2s1)c1ccccc1	23µM	u	n	x	x	16µM
COc1cc(NC(=O)COC(=O)c2n[nH]c3ccccc23)c(C)cc1[N+](=O)[O-]	u	n	n	n	n	u
O=C(CN1C(=O)C(c2ccc(F)cc2)=NC12CCCC2)Nc1ccc(F)cc1	8.2µM	n	u	n	n	5.8µM
CN(C)c1ccc(-c2ccnc3c2CC(C)(C(=O)NCCc2ccccc2)O3)cc1 (configuration not stated)	29µM	n	n	n	n	u
CCCCc1ccc(NC(=O)Nc2cc(C)nn2C)cc1	n	n	6.5µM	u	u	n
CCCCOc1ccc(S(=O)(=O)Nc2cccnc2)cc1	9.2µM	5.8µM	26µM	u	n	10µM
N#CCCn1c(-c2nonc2NC(=O)c2ccccc2Cl)nc2ccccc21	n	n	n	n	n	n
Cc1ccc(-n2ncc3c(NCc4cccnc4)ncnc32)cc1C	21µM	u	u	n	n	u
Cc1ccc(S(=O)(=O)Nc2ccccc2[N+](=O)[O-])cc1	n	n	n	n	n	n
CC(=O)c1c(C)[nH]c(C(=O)NCCc2c[nH]c3ccccc23)c1C	u	n	n	n	n	u
N#Cc1ccccc1OCC(=O)Nc1cccc(S(=O)(=O)N2CCCC2)c1	16.4µM	n	n	n	n	u
Cc1nnc(SCC(=O)N2c3ccccc3Sc3ccccc32)n1N	n	n	n	n	n[9.24 µM]	n
CCc1nn2c(=O)cc(COc3cccc(NC(=O)c4ccco4)c3)nc2s1	20.6µM	u	n	n	n	u
O=C(CNC(=O)c1ccc(Oc2ccccc2)cc1)OC1CCCCC1=O (configuration not stated)	n	n	n	n	n	n
CCOc1ccccc1C(=O)Nc1ccc(NC(=O)c2ccccc2)cc1	n	n	n	n	n	n
COc1ccc(-c2nsc(SCC(=O)Nc3ccc4c(c3)OCO4)n2)cc1	u	n	n	n	u	u
CCOC(=O)C1=C(C(=O)OCC)c2ccc(OC)c(OC)c2C1	n	n	n	n	n	18.4µM
CCC(=O)Nc1cc(-c2nnc(OC)c3ccccc23)ccc1N1CCOCC1	n	n	n	n	n	u
CCOC(=O)c1c(C)[nH]c(N=Nc2ccccc2)c1C	u	u	n	u	u	23µM
O=C(Nc1cccc(C(=O)N2CCN(c3ccccc3)CC2)c1)c1nsc2ccccc12	u	n	n	x	x	u
CC(=O)c1ccc(NC(=O)C2=CC(c3ccc(C)cc3)=NS(=O)(=O)N2C)cc1	8.2µM	n	n	x	x	4.1µM
SMILES	TDP1 cell CPT	KB-V1 cytotox	KB-3-1 tox	HT1080-NT tox	HT1080 IDH1KD tx	DT40 TDP1 no CPT
COc1ccc(CN2CCN(Cc3ccc(C)cc3)C(CCO)C2)cc1OC (configuration not stated)	u	n	n	n	n	n
FC(F)(F)c1cc(CN2CC3(CCNCC3)C2)cc(C(F)(F)F)c1	18.4µM	x	x	x	x	7.31µM
Clc1ccc(-c2noc3ncnc(NC4CCCCC4)c23)cc1	n	n	n	x	x	n
Cc1nc(SCC(=O)NCC2CCCO2)c2c3c(sc2n1)CCC3 (configuration not stated)	n	x	x	n	n	n
COc1ccccc1N1CCN(CCn2c(=O)c3c(c4ccccc4n3C)n(C)c2=O)CC1	n	x	x	x	x	n
Cc1ccc(Cn2ccc(NC(=O)c3cc(-c4cccc(Cl)c4)on3)n2)cc1	n	14.6µM	n	n	n	n
CCCCn1c(=O)nc2n(-c3ccc(Br)cc3)c3ccccc3cc-2c1=O	x	n	n	x	x	x
Cc1cccc(CSC2=NCCN2C(=O)c2ccc(S(=O)(=O)N(C)C)cc2)c1	u	n	n	n	n	23µM
Cc1csc2nc(COC(=O)CNC(=O)c3ccccc3)cc(=O)n12	n	n	n	x	x	n
CCC(C)(C)c1nnc(NC(=O)C2CCN(C(=O)c3ccco3)CC2)s1	21µM	n	n	n	n	u
CC1CCCCN1C(=O)COC(=O)C1CCN(S(=O)(=O)c2c(Cl)cccc2Cl)CC1 (configuration not stated)	n	n	n	n	n	n
Cc1ccc(C(C(=O)NCC2CCCO2)N(C(=O)c2snc(C(N)=O)c2N)c2ccccc2)o1 (configuration not stated)	n	u	n	n	n	u
COc1ccc(-n2nc(C(=O)NCCc3ccc(Cl)cc3)c3c4ccccc4n(C)c3c2=O)cc1	8.2µM	n	n	x	x	10µM
Cc1ccc([C@H]2C(C(=O)O)=CC[C@@H](c3ccc(Cl)c(Cl)c3)N2S(=O)(=O)c2ccc(C)cc2)cc1	u	n	n	n	n	u
O=C(C[N+]1(CCO)CCOCC1)c1cccc2ccccc12	n	u	u	x	x	n
CCN(CC)c1ccc(NC(=O)C2CCCN(S(=O)(=O)c3ccc4c(c3)oc(=O)n4C)C2)c(C)c1 (configuration not stated)	20.6µM	u	n	x	x	10.3µM
Cc1ccccc1C1NC(=O)c2ccccc2O1 (configuration not stated)	n	n	n	n	n	n
Cc1ccc2onc(CC(=O)N3CCN(c4cc(Cl)ccc4C)CC3)c2c1	u	u	u	x	x	16µM
CCc1nc2c(OCc3ccc4c(c3)OCO4)cccn2c1N(C=O)Cc1ccc(OC)cc1	u	n	n	u	n	u
CCOc1ccc(C(C(=O)NCC2CCCO2)N(CCc2cccc(C)c2)C(=O)c2snc(C(N)=O)c2N)cc1 (configuration not stated)	u	21µM	u	u	u	u
Cc1cc(C)n(S(=O)(=O)c2ccccc2[N+](=O)[O-])n1	u	n	n	n	n	n
O=C(Nc1ccc(F)cc1)Nc1nnc(SCC(=O)N2CCCCC2)s1	u	x	x	x	x	3.26µM
